Measured values taken from ChEMBL document CHEMBL1201862, “PubChem BioAssay data set” (2004).
Out of some 58,000 sequences screened, about 3,600 (6.2%) were called active. No stated cut-off is given here; in the data, active = GI50 up to about 1.1 µM and inactive = higher. This excerpt belongs to a sample that is enriched for actives. Measured potencies and affinities stand elsewhere.

The substances below were run on NCI-H23.
For “mu-(1,7-nanodiamine-N,N')bis-(cis-aminedichloroplatimum (II)), CHEMBL2146215”, the GI50 was 4.37 µM. For CISPLATIN, CHEMBL11359, the GI50 was 0.783 µM. With “[Bis(aminomethyl)pentamethylenesilane]tetrachloropaltinum(IV), CHEMBL2146204” the GI50 was 1.51 µM. “[Bis(aminomethyl)pentamethylenesilane]dichloropaltinum(II), CHEMBL2146202” gave a GI50 of 4.59 µM. In the case of “[Bis(aminomethyl)dimethylsilane]tetrachloroplatinum(IV), CHEMBL2146190”, the GI50 is reported as 3.98 µM. With “[Bis(aminomethyl)tetramethylenesilane]dichloropaltinum(II), CHEMBL2146205” the GI50 was 13.5 µM. Substance “[Bis(aminomethyl)tetramethylenesilane]tetrachloropaltinum(IV), CHEMBL2146189” has a GI50 of 3.33 µM. Work on “[Bis(aminomethyl)diethylsilane]tetrachloroplatinum(IV), CHEMBL2146203” yielded a GI50 of 2.79 µM.
